# PLC-gamma1 inh: PLC-gamma1 (human) inhibition, primary screen; P19174; purified PLC-gamma1, fluorogenic substrate, fluorescence; inhibition, % at 12.2 µM; 0.84% of 370,000 active; AID 720700; in the data active = inhibition above about 9.5%
# PLCb3 inh: PLC-beta3 (human) inhibition, primary screen; Q01970; Purified PLC-beta3, fluorogenic substrate, fluorescence; inhibition, % at 12.2 µM; 0.18% of 370,000 active; AID 720704;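 also: 0% = median of compound wells on plate and 100% = full blocker control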
# proKLK7 act: activates the human kallikrein-7 zymogen; purified proKLK7, EDANS-DABCYL substrate fluorescence; 100% is mature enzyme control, 0% vehicle; 0.9% of 370,000 active; activation, % at 7 µM; P49862;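 active = activation above the mean of all tested compounds plus 3 SD, computed per campaign excluding outliers beyond control limits, cut at about 13% in these data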
# ADAM10 inh: inhibits human ADAM10; inhibition, % at 7 µM; AID 720582; recombinant ADAM10, EDANS/DABCYL FRET peptide cleavage, 3 h; 0.62% of 370,000 active;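 active = inhibition above a per-campaign cutoff equal to the mean of compounds falling between control-based bounds plus 3 SD, cut at about 20% in these data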;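 also: 0% = DMSO wells while the 100% control is not disclosed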
# ADAM17 inh: inhibits human ADAM17; inhibition, % at 6.95 µM; 0.83% of 370,000 active; AID 720648; recombinant ADAM17, EDANS/DABCYL FRET peptide cleavage;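 active = inhibition above the mean of compounds lying between control limits plus 3 SD, set per campaign, cut at about 8.5% in these data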;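 also: 0% = DMSO-only wells as the low control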
# PLCg1 ctr: PLC-gamma1 inhibition, counter-screen for PLC-beta3 hits. shares compounds with PLC-gamma1 inh. purified PLC-gamma1, fluorogenic substrate, fluorescence. inhibition, % at 12.3 µM. 3.1% of 3,300 active; in the data active = inhibition above about 9.5%
# PLCb3 confirm: confirmation of human PLC-beta3 inhibitors; shares compounds with PLC-gamma1 inh; 1% of 3,300 active; inhibition, % at 12.3 µM; purified PLC-beta3, fluorogenic substrate fluorescence
# An asterisk follows results filed as active; . = not tested or not shown. Sampled rows, rich in hits. Any-hit rate of the full collection: about 2.9%. Rule as the data show it, unless noted: active = inhibition above about 11%; inactive = the rest.
SMILES,PLC-gamma1 inh,PLCb3 inh,proKLK7 act,ADAM10 inh,ADAM17 inh,PLCg1 ctr,PLCb3 confirm
Cc1ccc(S(=O)(=O)N2CCC(=O)N(C(COCc3ccccc3)Cc3ccccc3)CC2)cc1 (stereo unspecified),-2,0,0,-3,-2,.,.
CC1CCN(C(=O)c2[nH]c(C(F)(F)F)nc2-c2ccccc2)CC1,-1,-3,-1,-7,-3,.,.
COC(=O)CSc1nc2ccccc2n1CC(=O)N(C(C)C)C(C)C,9,13*,0,8,5,-6,0
O=C(NCc1ccccc1)c1ccc(C(=O)NCc2ccccc2)cc1,5,1,0,-5,-3,.,.
O=C(CCS(=O)(=O)c1ccc(Br)cc1)Nc1ccc(Cl)cc1F,5,-3,0,-8,3,.,.
O=C(C1=C[C@H](c2ccc3c(c2)OCO3)C[C@H](OCCCCO)O1)N1CCN(Cc2ccccc2)CC1,-6,-6,0,-9,-3,.,.
COc1ccc(CCNC(=O)Nc2nc(C(N)Cc3ccccc3)cs2)cc1OC (stereo unspecified),9.6*,7,0,13,8,-4,1
COC(=O)c1ccccc1NC(=O)Cn1c(SC)c(F)cnc1=O,-3,1,1,0,3,.,.
CCOC(=O)N1CCN(S(=O)(=O)c2ccc(C(=O)Nc3sc4c(c3C#N)CCC4)cc2)CC1,3,5,0,6,-3,.,.
COc1cccc(C(=O)N2CCOCC2)c1,11*,5,0,7,2,-2,0
COc1ccccc1C(=O)NCC(=O)OCC(=O)c1ccc(Cl)s1,-4,-5,0,-2,-2,.,.
CC1(C)O[C@@H]2[C@H](O1)[C@@H](CO)O[C@H]2n1cc(Br)c(=O)[nH]c1=O,14*,10,0,0,5,1,-6
O=C(NCCc1cccs1)Nc1nnc([C@H]2C[C@H](O)[C@@H](CO)O2)s1,11*,-2,0,-3,2,-12,-8
CC(NC(=O)C(c1ccccc1)c1ccccc1)c1ccccc1 (stereo unspecified),16*,9,0,2,-2,8,1
COCCN1C=C(C(=O)OC)C(c2ccc3c(c2)OCO3)C(C(=O)OC)=C1,-106,-144,-1,-166,-54,.,.
Nc1ccc2nc(-c3cccc(-c4nc5ccc(N)cc5[nH]4)c3)[nH]c2c1,-34,-64,0,0,-5,.,.
COc1ccccc1OCCc1nnc(N)s1,3,3,0,4,2,.,.
CCOC(=O)C1CCN(Cc2cnc(Oc3ccc(OC)cc3)s2)CC1,5,11*,-1,2,6,-5,-1
CCC(C)(C(=O)NC1CCCC1)N(Cc1cccs1)C(=O)c1ccccn1 (stereo unspecified),10*,-1,0,2,-5,-7,-3
CCCC(C(=O)Nc1ccc(C)c(S(=O)(=O)N2CCOCC2)c1)c1ccccc1 (stereo unspecified),0,-3,0,10,-1,.,.
COC(=O)N1CCCCC1c1cc(C(=O)NCc2ccc(Cl)c(Cl)c2)no1 (stereo unspecified),-2,-3,1,-5,-2,.,.
CC(=O)Nc1ccc(NC(=O)CSc2nc(N)c(NC(=O)c3ccco3)c(=O)[nH]2)cc1,12*,-4,-1,1,-2,-2,3
CCOc1ccccc1NC(=O)COn1nnc2ccccc21,11*,4,0,8,5,-4,-7
CC12CCC(=O)N1C(C(=O)Nc1cccc(S(=O)(=O)N3CCCCCC3)c1)CS2 (stereo unspecified),10*,4,1,5,5,-4,3
COc1ccc(C2Nc3ccccc3C(=O)N2Cc2ccco2)cc1COc1ccc(F)cc1 (stereo unspecified),-147,-188,-15,-308,-85,.,.
SMILES,PLC-gamma1 inh,PLCb3 inh,proKLK7 act,ADAM10 inh,ADAM17 inh,PLCg1 ctr,PLCb3 confirm
O=C(O)CCC(=O)OCC1CCCCC1,9.8*,4,0,0,-1,-6,-1
Cc1ccc(C(=O)Nc2ccccc2C(=O)N2CCCCCC2)cc1,10*,8,1,-1,-1,-8,-6
COc1cccc(NC(=O)Nc2nc(SC(C)(C)C)ns2)c1,2,-5,1,18,6,.,.
CCOC(=O)[C@H](CCc1ccccc1)N[C@@H](C)C(=O)N1C(C(=O)O)C[C@@H]2CCC[C@@H]21 (stereo partly specified),10*,10,-1,17,7,-1,-1
CCOC(=O)[C@]12CCCC=C1N(CCc1ccc(OC)c(OC)c1)C(=O)[C@H](CC(=O)N1CCCC1)C2,12*,5,-1,-1,1,0,-6
Cc1ccc(CC2CC(=O)N(c3nc4ccccc4n3C)C2=O)cc1 (stereo unspecified),12*,7,0,8,5,-10,-3
CCOC(=O)CC1(CCc2ccccc2)Oc2ccccc2N1S(=O)(=O)c1ccc(C)cc1 (stereo unspecified),12*,5,0,1,7,-2,0
CCOC(=O)c1cnc2c(C)cccc2c1NCc1ccco1,-16,-24,0,-36,-12,.,.
O=C(Nc1ccccc1)C1=C[C@H](C2CCCCC2)C[C@H](OCc2ccc(CO)cc2)O1,4,5,1,16,7,.,.
CCN(c1ccccc1)S(=O)(=O)c1ccc(Cl)c(C(=O)NCC2CCCO2)c1 (stereo unspecified),12*,-3,0,11,-1,-6,-2
CCN1CCN(CCC(=O)Nc2ccc3c(c2)OCO3)CC1,13*,9,0,3,5,3,-6
COC(=O)C(CC(=O)c1ccc(Cl)cc1)c1ccc(C(C)C)cc1 (stereo unspecified),0,1,0,3,1,.,.
CCC(C)NC(=O)CNC(=S)N(Cc1ccccc1)Cc1cccnc1 (stereo unspecified),9.7*,4,0,7,1,1,2
CCOc1ccc(NC(=O)CC2CC(C)(C)OC2=O)cc1 (stereo unspecified),0,1,0,1,-3,.,.
COC(C(=O)NNS(=O)(=O)c1ccc([N+](=O)[O-])cc1)c1ccccc1 (stereo unspecified),12*,7,0,14,1,-5,-1
CC(C)NC(=O)N(C)C[C@H]1Oc2ccc(NC(=O)Nc3ccccc3)cc2C(=O)N([C@H](C)CO)C[C@@H]1C,3,2,1,-6,0,.,.
O=S1(=O)N[C@H](Cc2ccccc2)COc2cc(N3CCSCC3)ccc21,-2,-1,1,-2,-3,.,.
O=C(COc1ccc(F)cc1)NNC(=O)c1cc2ccccc2oc1=O,-2,0,0,-7,-5,.,.
COc1ccc(CNC(=O)[C@H](C)N2C(=O)N3CCc4c([nH]c5ccc(OC)cc45)[C@@]3(C)C2=O)cc1,0,2,0,-8,2,.,.
Cc1ccn(CC(=O)O)c(=O)c1,5,2,0,3,4,.,.

# From PubChem
